Among the test systems are NCI-H23 lung; NCI-H226 lung; NCI-H322M lung; HOP-62 NSCLC; NCI-H460 lung; NCI-H522 lung; A549/ATCC NSCLC; 786-0 renal; COLO 205 colon; DU-145 prostate; K-562 leukemia; MDA-MB-231 breast; SF-268 CNS; SF-295 CNS; SF-539 CNS; UACC-257 melanoma; MALME-3M melanoma; RXF 393 renal; HOP-92 NSCLC.
Assay in all cases: NCI-60 one-dose screen, 48 h (100 = growth as untreated, 0 = no growth, -100 = all killed)
The test system of the next experiment is M14 melanoma. As to conditions: 10 µM.

SMILES strings stand for the structures. This is part of a sample that, as a whole, favours compounds with a hit. Of some 83,000 tested, about 20% had one in any assay.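 Note: values are percent growth. 100 is the growth of untreated cells, values between 100 and 0 indicate rising inhibition; between -100 and 0 indicates cell death.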 Values without a mark were called inactive. Active and inactive are the calls of the source. The calls were made as follows: active = growth percent below 10; inactive = the rest. Starred links: 1 amine or outer side, 2 acyl side, 3 side chain; linkers in the order of their positions; H or OH if unused. Positions of bridges follow the written chain, without caps; N, C: chain ends. Non-standard residues stand in square brackets, D forms with d. Residues, ends and D or L forms follow the SMILES beside them. Chains are numbered I, II in the order given. Actinocin(9to1) = Cc1c2oc3c(C)ccc(C(=O)[*:1])c3nc-2c(C(=O)[*:2])c(N)c1=O; aThr = C[C@H](O)[C@H](N)C(=O)O; NMeV = CN[C@H](C(=O)O)C(C)C; Sar = CNCC(=O)O

With `Cc1cnc(/C=N\NC(N)=S)c2cccc(N)c12`, the growth with NCI-H23 lung (10 µM) was 7.29% (active); with NCI-H226 lung (10 µM), 4.78% (active); in the experiment on NCI-H322M lung (10 µM), -21.9% (active); with HOP-62 NSCLC (10 µM), 11.3%; in the experiment with NCI-H460 lung (10 µM) it was 1.79% (active); in the experiment with NCI-H522 lung (10 µM), -1.74% (active). For the same compound, the growth was 11.6% in the experiment with A549/ATCC NSCLC (10 µM); 6.81% (active) in the experiment on 786-0 renal (10 µM); 15.1% with COLO 205 colon (10 µM); -15.6% (active) in the experiment on DU-145 prostate (10 µM); 30.6% in the experiment with K-562 leukemia (10 µM); 34.2% with MDA-MB-231 breast (10 µM). The growth in the experiment with SF-268 CNS (10 µM) was 2.26% (active); with SF-295 CNS (10 µM) it was -29.9% (active); in the experiment on SF-539 CNS (10 µM), -47.9% (active); in the experiment with UACC-257 melanoma (10 µM), -30.6% (active); in the experiment on M14 melanoma it was -24.7% (active).

Regarding `CN(C)CCC(=O)c1c[nH]c2ccccc12`, the growth is 110% in the experiment with NCI-H23 lung (10 µM); 105% in the experiment with NCI-H226 lung (10 µM); 94% with NCI-H322M lung (10 µM); 94.4% with HOP-62 NSCLC (10 µM); 113% in the experiment on NCI-H460 lung (10 µM); 91.8% with NCI-H522 lung (10 µM). Moreover, the growth is 110% with A549/ATCC NSCLC (10 µM); 98.8% in the experiment on 786-0 renal (10 µM); 111% with COLO 205 colon (10 µM); 111% with DU-145 prostate (10 µM); 105% in the experiment with MALME-3M melanoma (10 µM); 115% with MDA-MB-231 breast (10 µM). In addition, the growth was 126% in the experiment with RXF 393 renal (10 µM); 115% with SF-268 CNS (10 µM); 99.7% in the experiment on SF-295 CNS (10 µM); 103% in the experiment with SF-539 CNS (10 µM); 115% in the experiment on UACC-257 melanoma (10 µM); 101% in the experiment on M14 melanoma.

With `Cc1c2oc3c(C)ccc(C(=O)N[C@@H]4C(=O)N[C@H](C(C)C)C(=O)N5CCC[C@H]5C(=O)N(C)CC(=O)N(C)[C@@H](C(C)C)C(=O)O[C@H]4C)c3nc-2c(C(=O)N[C@@H]2C(=O)N[C@H](C(C)C)C(=O)N3CCC[C@H]3C(=O)N(C)CC(=O)N(C)[C@@H](C(C)C)C(=O)O[C@H]2C)c(N)c1=O` (I: [aThr][dV]P[Sar][NMeV] / II: [aThr][dV]P[Sar][NMeV]; ester I:1-I:C, II:1-II:C; linker I:N-II:N via Actinocin(9to1)), the growth in the experiment on NCI-H23 lung (0.0025 µM) is 53.2%; in the experiment on NCI-H23 lung (10 µM) it was -50.9% (active); in the experiment with NCI-H226 lung (0.0025 µM), 57.3%; in the experiment on NCI-H226 lung (10 µM), -12.4% (active); in the experiment on NCI-H322M lung (0.0025 µM), 64.7%; with NCI-H322M lung (10 µM) it was 7.68% (active). Also, the growth in the experiment with HOP-62 NSCLC (0.0025 µM) was 41.2%; in the experiment with HOP-62 NSCLC (10 µM), -16.9% (active); in the experiment with NCI-H460 lung (0.0025 µM), 16.7%; with NCI-H460 lung (10 µM), -22.4% (active); with HOP-92 NSCLC (0.0025 µM), 50.7%; with HOP-92 NSCLC (10 µM), -16.3% (active). In addition, the growth with NCI-H522 lung (0.0025 µM) is 33.9%; in the experiment with NCI-H522 lung (10 µM), -38.4% (active); in the experiment with A549/ATCC NSCLC (0.0025 µM), 36.8%; in the experiment with A549/ATCC NSCLC (10 µM) it was -38.9% (active); with 786-0 renal (0.0025 µM), 41.8%; with 786-0 renal (10 µM) it was -3.24% (active). The growth in the experiment with COLO 205 colon (0.0025 µM) is 44.2%; in the experiment on COLO 205 colon (10 µM) it was -56.7% (active); in the experiment on DU-145 prostate (0.0025 µM), 41.6%; in the experiment on DU-145 prostate (10 µM) it was -30.5% (active); with K-562 leukemia (0.0025 µM) it was 18.8%; with K-562 leukemia (10 µM), 0.49% (active). In addition, the growth in the experiment with MALME-3M melanoma (0.0025 µM) is 66.3%; in the experiment with MALME-3M melanoma (10 µM), -61.4% (active); with MDA-MB-231 breast (0.0025 µM), 64.2%; with MDA-MB-231 breast (10 µM), -2.13% (active); in the experiment with RXF 393 renal (0.0025 µM), 31.1%; with RXF 393 renal (10 µM) it was -45.9% (active). The growth in the experiment on SF-268 CNS (0.0025 µM) was 46.1%; in the experiment on SF-268 CNS (10 µM), -9.34% (active); in the experiment on SF-295 CNS (0.0025 µM), 62.4%; in the experiment with SF-295 CNS (10 µM) it was -8.12% (active); with SF-539 CNS (0.0025 µM), 25.5%; in the experiment with SF-539 CNS (10 µM) it was -54.7% (active). Further, the growth is 30.6% in the experiment with UACC-257 melanoma (0.0025 µM) and -29.8% (active) in the experiment on UACC-257 melanoma (10 µM).

As to `CN1CCN(c2ccc3nc(-c4ccc5nc(-c6ccc(O)cc6)[nH]c5c4)[nH]c3c2)CC1`, the growth with NCI-H23 lung (10 µM) was 74%; in the experiment with NCI-H226 lung (10 µM) it was 88.5%; in the experiment with NCI-H322M lung (10 µM), 106%; with HOP-62 NSCLC (10 µM), 95.8%; with NCI-H460 lung (10 µM) it was 107%; in the experiment on HOP-92 NSCLC (10 µM), 42.1%. For the same compound, the growth is 47% with NCI-H522 lung (10 µM); 62.1% in the experiment on A549/ATCC NSCLC (10 µM); 87.2% in the experiment with 786-0 renal (10 µM); 72% in the experiment on COLO 205 colon (10 µM); 84.5% in the experiment with DU-145 prostate (10 µM); 50.2% with K-562 leukemia (10 µM). The growth was 37.9% with MALME-3M melanoma (10 µM); 121% with MDA-MB-231 breast (10 µM); 37.3% in the experiment with RXF 393 renal (10 µM); 82.9% with SF-268 CNS (10 µM); 96.3% with SF-295 CNS (10 µM); 77% with SF-539 CNS (10 µM). Besides, in the experiment with UACC-257 melanoma (10 µM), the growth is 113%.

Source of the values: PubChem BioAssay (NCI).
